In PubChem BioAssay:
Entries with a potency or affinity are not part of this list. Results filed as inconclusive are left out. The source made the active and inactive calls. No rule for the calls is given here.

Experiment: non-specific cell cytotoxicity, dose response, cytotoxicity control for PAX8 inhibitor project, plate reader, dry powder samples (AID 743021)
Details: cell line, non-specific cytotoxicity counter-screen; series mostly up to 35 µM

**Q.** Which outcome does the source give for `N#Cc1ccc(-c2ccc(C3[C@@H]4CN(C(=O)C5CC5)C[C@H]3N4)cc2)cc1` (some centres undefined) here?
**A.** The outcome was “inactive”.

**Q.** For `Cc1ccc(-c2csc3ncnc(Sc4nnc(CN5CCCCCC5=O)o4)c23)cc1`, which outcome is on record?
**A.** Its outcome is “inactive”.

**Q.** For `C[C@@H]1CN([C@@H](C)CO)C(=O)Cc2cc(NC(=O)CCC(F)(F)F)ccc2O[C@H]1CN(C)Cc1ccc(-c2ccccc2)cc1`, which outcome is on record?
**A.** The outcome was “inactive”.

**Q.** For `O=C(Nc1cccc(NC(=O)c2cccs2)c1)c1ccc([N+](=O)[O-])o1`, which outcome is on record?
**A.** The outcome was “inactive”.

**Q.** Which outcome does the source give for `C[C@@H]1CCCCO[C@H](CN(C)Cc2ccc(C(F)(F)F)cc2)[C@H](C)CN([C@H](C)CO)C(=O)c2cc(NS(=O)(=O)c3ccccc3)ccc2O1` here?
**A.** The outcome was “inactive”.

**Q.** With `O=S(=O)(c1ccccc1F)N1CC[C@@H]2[C@@H](CO)Nc3ccc(C4=CCCCC4)cc3[C@@H]21` as the compound, how does the outcome read?
**A.** The outcome was “inactive”.

**Q.** With `Cc1noc(C)c1S(=O)(=O)N(C)C[C@@H]1OCCCC[C@H](C)Oc2ccc(NS(=O)(=O)c3ccc(Cl)cc3)cc2C(=O)N([C@H](C)CO)C[C@@H]1C` as the compound, how does the outcome read?
**A.** Its outcome is “inactive”.

**Q.** With `C[C@@H]1CCCCO[C@H](CN(C)Cc2ccc(Cl)c(Cl)c2)[C@H](C)CN([C@@H](C)CO)C(=O)c2cc(NC(=O)Nc3ccccc3)ccc2O1` as the compound, how does the outcome read?
**A.** Its outcome is “inactive”.

**Q.** For `O=C(c1cc([N+](=O)[O-])ccc1N1CCOCC1)N1CCN(c2ccccc2)CC1`, which outcome is on record?
**A.** Its outcome is “inactive”.

**Q.** With `C[C@H](CO)N1C[C@H](C)[C@@H](CN(C)S(=O)(=O)c2ccc(Cl)cc2)OCCCC[C@H](C)Oc2ccc(NS(=O)(=O)c3ccc(Cl)cc3)cc2C1=O` as the compound, how does the outcome read?
**A.** The outcome was “inactive”.

**Q.** For `Cc1ccc(NC(=O)Cn2ncc(Cl)c(Cl)c2=O)cc1S(=O)(=O)N1CCCCC1`, which outcome is on record?
**A.** The outcome was “inactive”.

**Q.** With `CCOc1ccc(NC(=O)Nc2cc(OCC(F)(F)F)cc(OCC(F)(F)F)c2)cc1` as the compound, how does the outcome read?
**A.** Its outcome is “inactive”.

**Q.** With `COc1ccc(NC(=O)c2c(Nc3ccccc3)sc(C(=O)c3ccc(F)cc3)c2N)cc1` as the compound, how does the outcome read?
**A.** The outcome was “inactive”.

**Q.** For `C[C@@H]1CN([C@H](C)CO)S(=O)(=O)c2ccc(C#CC3CCCC3)cc2O[C@@H]1CN(C)C(=O)Cc1ccncc1`, which outcome is on record?
**A.** The outcome was “inactive”.

**Q.** Which outcome does the source give for `COc1ccc(-c2nc3c(c(SCC(=O)Nc4cccc(O)c4)n2)Cc2c(CO)cnc(C)c2O3)cc1` here?
**A.** Its outcome is “inactive”.

**Q.** With `CCN(CC)S(=O)(=O)c1cc(NC(=O)Cn2ncc(Cl)c(Cl)c2=O)ccc1C` as the compound, how does the outcome read?
**A.** Its outcome is “inactive”.

**Q.** Which outcome does the source give for `O=C(C[C@H]1CC[C@H]2[C@@H](COC[C@@H](O)CN2Cc2ccc(Oc3ccccc3)cc2)O1)N1CCCCC1` here?
**A.** Its outcome is “inactive”.

**Q.** With `O=C(Nc1ccccc1)NN(C(=O)CCl)c1ccccc1` as the compound, how does the outcome read?
**A.** The outcome was “inactive”.

**Q.** For `C[C@@H]1CCCCO[C@@H](CN(C)C(=O)Nc2cccc3ccccc23)[C@H](C)CN([C@H](C)CO)C(=O)c2cc(NS(=O)(=O)c3ccccc3)ccc2O1`, which outcome is on record?
**A.** The outcome was “inactive”.

**Q.** With `CCCNC(=O)Nc1ccc2c(c1)OC[C@H](C)N(Cc1ccc(-c3ccccn3)cc1)C[C@@H](C)[C@@H](OC)CN(C)C2=O` as the compound, how does the outcome read?
**A.** Its outcome is “inactive”.

**Q.** With `Cc1ccc(NC(=O)CN(C)C(=O)Cn2ncc(Cl)c(Cl)c2=O)cc1` as the compound, how does the outcome read?
**A.** Its outcome is “inactive”.

**Q.** For `CC(=O)[C@@]1(O)Cc2c(O)c3c(c(O)c2[C@H](O[C@H]2C[C@H](N)[C@H](O)[C@H](C)O2)C1)C(=O)c1ccccc1C3=O`, which outcome is on record?
**A.** Its outcome is “inactive”.

**Q.** For `CCOC(=O)Nc1ccc2c(c1)N(C(=O)CCN(CC)CC)c1ccccc1S2=O` (centres undefined), which outcome is on record?
**A.** The outcome was “inactive”.

**Q.** Which outcome does the source give for `CN1c2ccc(-c3cccc(F)c3)cc2[C@@H]2[C@@H](CCN2C(=O)Cc2ccccc2)[C@@H]1CO` here?
**A.** The outcome was “inactive”.

**Q.** Which outcome does the source give for `O=C(NC12CC3CC(CC(C3)C1)C2)c1ccc([N+](=O)[O-])o1` here?
**A.** Its outcome is “inactive”.

**Q.** With `C[C@@H]1CN([C@H](C)CO)C(=O)Cc2cc(NC(=O)Nc3ccc(F)cc3)ccc2O[C@H]1CN(C)Cc1ccc(Cl)c(Cl)c1` as the compound, how does the outcome read?
**A.** Its outcome is “inactive”.

**Q.** With `COc1ccc(NC(=O)Nc2ccc3c(c2)CC(=O)N([C@H](C)CO)C[C@@H](C)[C@@H](CN(C)Cc2ccc(Oc4ccccc4)cc2)O3)cc1` as the compound, how does the outcome read?
**A.** The outcome was “inactive”.

**Q.** With `Nc1nnnn1/N=C/C(Br)=C/c1ccccc1` as the compound, how does the outcome read?
**A.** The outcome was “inactive”.

**Q.** For `C[C@@H]1CCCCO[C@H](CN(C)Cc2ccc(C(F)(F)F)cc2)[C@H](C)CN([C@H](C)CO)C(=O)c2cc(NS(=O)(=O)c3cccs3)ccc2O1`, which outcome is on record?
**A.** The outcome was “inactive”.
